In PubChem BioAssay:
Some of the results follow. Activity calls are given as the source filed them.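 Rule for the calls, unless noted: active = inhibition above the mean of solvent-only control wells plus 3 SD, cutoff set per campaign (cut at about 13% in these data); inactive = the rest.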

What was measured:
[1] = blockers of IL-6 STAT3 signaling – U3A cells, luciferase, luminescence, confirmation (AID 1265;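 active = inhibition above the hit cutoff computed for the primary STAT3 screen, cut at about 44% in these data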;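 note: 0% = IL-6 plus DMSO and 100% = IL-6 plus nifuroxazide control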); conditions: IL-6 STAT3 luciferase reporter, at 5.7 µM, hits give high values, cell line lacks STAT1
[2] = inhibition of TNF-alpha-driven NF-kB transcription – cell-based, HEK293T, luciferase, TNF-alpha stimulus, counter-screen for STAT3 inhibitor project, confirmation (AID 1308); conditions: HEK293T NF-kB luciferase reporter, TNF-alpha induced; at 5.7 µM; hits give high values;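 note: 0% = TNF-alpha with DMSO and 100% = TNF-alpha with MG high control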
[3] = inhibition of STAT1-driven transcription – cell-based, NIH 3T3, luciferase luminescence, IFN-gamma, counter-screen for STAT3 inhibitor project, confirmation (AID 1317;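 active = inhibition above the mean plus 3 SD of solvent-only control wells, limit set per screening run, cut at about 16% in these data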;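 note: 0% = DMSO with IFN-gamma and 100% = nifuroxazide control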); conditions: NIH 3T3 STAT1-luciferase reporter, IFN-gamma induced, at 5.7 µM, hits give high values
[4] = system: DAF-12 nuclear receptor (Heterodera glycines), GAL4-LBD fusion; experiment: hgDAF-12 GAL4 fusion reporter activation, retest – cell-based, luminescence, HEK293, GAL4-LBD fusion, confirmation (AID 743050;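 active = mean activation over triplicate wells above the hit cutoff derived from the earlier primary screen, cut at about 11% in these data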;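 note: 0% = DMSO low control and 100% = 2 mM sodium butyrate high control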); conditions: HEK293 GAL4-hgDAF12 luciferase reporter, agonist mode; at 6.8 µM; hits give high values; percent of butyrate response
[5] = target: Oxysterols receptor LXR-beta (Homo sapiens) (UniProt P55055); experiment: nonspecific reporter activation via LXR – cell-based, luminescence, HEK293, H. glycines campaign, counter-screen for hgDAF-12 agonist project, confirmation (AID 743051;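 active = mean activation of the triplicate above a set limit carried over from the primary screen, none filed active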); conditions: HEK293 Gal4-LXR luciferase reporter, 24 h; at 6.8 µM; hits give high values
[6] = target: Photoreceptor-specific nuclear receptor (Homo sapiens) (UniProt Q9Y5X4); experiment: retest of NR2E3-NCOR disrupting agonists – cell-based, luminescence, CHO-S two-hybrid, confirmation (AID 624378;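 active = average inhibition above a cutoff equal to the mean inhibition of all tested compounds plus one SD, cut at about 70% in these data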;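 note: 0% = DMSO in NR2E3 cells and 100% = DMSO in cells lacking NR2E3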); conditions: CHO-S mammalian two-hybrid NR2E3-NCOR, luciferase luminescence; at 3.98 µM; hits give high values
[7] = nonselective effects on VP16 transactivation – cell-based, luminescence, CHO-S, high throughput, counter-screen for NR2E3 agonist project, confirmation (AID 624379;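 active = mean inhibition above a cutoff equal to the average over all tested compounds plus one standard deviation, cut at about 70% in these data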;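 note: 0% = DMSO with VP16-transfected cells and 100% = DMSO with cells lacking VP16; higher means less reporter light so more repression of VP16 activity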); conditions: CHO-S GAL4-VP16 luciferase reporter, at 3.98 µM, hits give high values
[8] = StAR promoter reporter inhibitors, counter-screen for LRH-1 inverse agonist project, cell-based, luminescence, high throughput (AID 651611; in the data active = inhibition above about 28%); conditions: StAR promoter luciferase reporter counterscreen, at 3.6 µM, hits give high values
[9] = target: Nuclear receptor subfamily 5 group A member 2 (Homo sapiens) (UniProt O00482); experiment: NR5A2 activity suppression in reporter cells – cell-based, luminescence, confirmation (AID 651613; in the data active = inhibition above about 42%;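 note: HEK293T cells co-transfected with LRH-1 and StAR promoter luciferase reporter; 0% = vehicle wells and 100% = parental cells lacking receptor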); conditions: cell-based LRH-1 luciferase reporter, inverse agonism; at 3.6 µM; hits give high values
[10] = target: Steroidogenic factor 1 (Homo sapiens) (UniProt Q13285); experiment: inverse agonism at SF1 nuclear receptor – cell-based, luminescence, high throughput, counter-screen for LRH-1 inverse agonist project (AID 651614; in the data active = inhibition above about 44%;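 note: cells cotransfected with StAR promoter reporter and SF1 expression vector; 0% = vehicle on cells with receptor and 100% = vehicle on cells lacking receptor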); conditions: cell-based SF1 luciferase reporter, at 3.6 µM, hits give high values
[11] = compounds suppressing VP16-driven luciferase signal – cell-based, luminescence, high throughput, counter-screen for LRH-1 inverse agonist project (AID 651615; in the data active = inhibition above about 33%); conditions: Gal4-VP16 luciferase reporter cells, at 3.6 µM, hits give high values
[12] = VP16-driven transactivation reporter suppression – cell-based, luminescence, HEK293, counter-screen for COUP-TFII antagonist project (AID 687007; in the data active = inhibition above about 13%); conditions: HEK293 Gal4-VP16 luciferase reporter, at 8.5 µM, hits give high values
[13] = target: COUP transcription factor 2 (Homo sapiens) (UniProt P24468); experiment: retest of COUP-TFII reporter suppressors – cell-based, luciferase reporter, HEK293, triplicate, confirmation (AID 687008;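 active = mean inhibition over three repeats above a set limit taken from the earlier primary screen, cut at about 38% in these data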;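 note: 100% = cells given the luciferase reporter alone without the COUP-TF2 vector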); conditions: HEK293 NGFI-A luciferase reporter, luminescence; at 8.5 µM; hits give high values
[14] = target: Peroxisome proliferator-activated receptor gamma (Homo sapiens) (UniProt P37231); experiment: retested PPARg-SRC-2 recruitment enhancers – biochemical, HTS, confirmation (AID 1297; in the data active = activation above about 22%;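 note: 0% = vehicle alone and 100% = reference agonist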); conditions: biochemical SRC-2 recruitment by PPARgamma; at 8 µM; hits give high values
[15] = target: Peroxisome proliferator-activated receptor gamma (Homo sapiens) (UniProt P37231); experiment: retest of SRC-1 recruitment enhancers for PPARgamma – biochemical, confirmation (AID 1300; in the data active = activation above about 20%;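 note: 0% = vehicle wells and 100% = reference agonist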); conditions: PPARgamma–SRC-1 coactivator recruitment biochemical assay; at 8 µM; hits give high values
[16] = target: Peroxisome proliferator-activated receptor gamma (Homo sapiens) + Nuclear receptor coactivator 3 (Homo sapiens) (UniProt P37231+Q9Y6Q9); experiment: agonists promoting SRC-3 binding to PPARgamma – biochemical, confirmation (AID 1301; in the data active = activation above about 24%;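 note: 0% = vehicle wells and 100% = reference agonist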); conditions: biochemical PPARgamma-SRC-3 coactivator recruitment, agonist mode; at 8 µM; hits give high values
[17] = target: Nuclear receptor coactivator 1 (Homo sapiens) (UniProt Q15788); experiment: NCOA1 GAL4-fusion reporter inhibition – cell-based, luminescence, quadruplicate, confirmation (AID 588820;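 active = mean inhibition above 46.68%, the untreated control wells mean plus 3 SD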;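 note: 0% = DMSO wells and 100% = gossypol 36 µM treated wells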); conditions: HEK293 GAL4-SRC1 luciferase reporter, at 3.6 µM, hits give high values
[18] = repression of VP16-driven luciferase reporter – cell-based, luminescence, high throughput, counter-screen for SRC1 inhibitor project (AID 588824; in the data active = inhibition above about 25%); conditions: cell-based VP16 transactivation luciferase luminescence; at 3.6 µM; hits give high values
[19] = target: Oxysterols receptor LXR-beta (Homo sapiens) (UniProt P55055); experiment: nonspecific reporter activation via LXR – cell-based, luminescence, HEK293, H. contortus campaign, counter-screen for hcDAF-12 agonist project, confirmation (AID 743027;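 active = mean percent activation of the reporter above a cutoff set as the average over tested compounds plus their standard deviation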); conditions: HEK293 Gal4-LXR tk-luc reporter, 24 h, at 6.8 µM, hits give high values, normalized: DMSO 0%, positive control 100%
[20] = system: Nuclear hormone receptor DAF-12 (Haemonchus contortus); experiment: hcDAF-12 luciferase reporter activation, retest – cell-based, luminescence, HEK293, lit1-tk-luc, triplicate, confirmation (AID 743032;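 active = mean activation across triplicate tests above the threshold derived from the earlier primary screen, cut at about 5.5% in these data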;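 note: 0% = DMSO only wells and 100% = 3 µM Δ7-dafachronic acid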); conditions: HEK293 hcDAF-12 lit1-tk-luc reporter, at 6.8 µM, hits give high values, % of Δ7-dafachronic acid response
[21] = target: Receptor-interacting serine/threonine-protein kinase 2 (Homo sapiens) (UniProt O43353); experiment: inhibitors of RIPK2 association with NOD2 – fluorescence, CHO cells, BLA complementation, triplicate, confirmation (AID 624370;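 active = mean inhibition across replicates above a set limit taken from the earlier primary screen, cut at about 21% in these data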;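 note: 0% = DMSO-only wells and the high end = clavulanate BLA-blocked wells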); conditions: CCF4 FRET, at 4.98 µM, hits give high values
[22] = BLA reporter readout interference – cell-based, CHO-K1 CMV-bla, CCF4 FRET, fluorescence, artefact control for NOD2-RIPK2 interaction inhibitor project, confirmation (AID 624371;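 active = mean inhibition above the low-control mean inhibition plus three low-control SD, cut at about 11% in these data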;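 note: 0% = DMSO only wells and 100% = clavulanate high control wells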); conditions: CCF4 FRET ratio, counterscreen, at 4.98 µM, hits give high values
[23] = target: Galanin receptor type 2 (Homo sapiens) (UniProt O43603); experiment: blockers of human galanin receptor 2 – cell-based, confirmation (AID 866; in the data active = inhibition above about 27%;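 note: cells stimulated with galanin at about its EC80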); conditions: GALR2-expressing cells, antagonist mode, at 4 µM, hits give high values
[24] = nonspecific BLA reporter inhibition – CHO NFAT-bla cells, FRET readout, counter-screen for GALR2 antagonist project, confirmation (AID 867;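 active = inhibition above the mean inhibition across tested compounds plus 3 SD, cut at about 27% in these data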;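 note: 0% = 500 nM thapsigargin stimulated wells and 100% = unstimulated BSA only wells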); conditions: beta-lactamase FRET, thapsigargin-stimulated, at 4.2 µM, hits give high values

COUP transcription factor 2 (Homo sapiens), sequence (P24468 whole entry, looked up): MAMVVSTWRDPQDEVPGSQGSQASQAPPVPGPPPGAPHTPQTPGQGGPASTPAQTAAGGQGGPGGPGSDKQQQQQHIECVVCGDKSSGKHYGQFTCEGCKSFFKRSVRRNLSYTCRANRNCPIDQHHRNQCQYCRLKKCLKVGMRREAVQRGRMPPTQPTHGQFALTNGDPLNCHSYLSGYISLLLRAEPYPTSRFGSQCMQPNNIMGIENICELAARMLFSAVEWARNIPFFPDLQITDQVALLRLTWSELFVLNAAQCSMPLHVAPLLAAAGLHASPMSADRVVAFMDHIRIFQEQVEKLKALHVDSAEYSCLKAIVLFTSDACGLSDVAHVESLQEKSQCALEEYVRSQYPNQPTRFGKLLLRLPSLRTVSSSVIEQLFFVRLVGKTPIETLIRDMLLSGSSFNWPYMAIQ
Oxysterols receptor LXR-beta (Homo sapiens), sequence (P55055 whole entry, looked up, the tested form may be a part): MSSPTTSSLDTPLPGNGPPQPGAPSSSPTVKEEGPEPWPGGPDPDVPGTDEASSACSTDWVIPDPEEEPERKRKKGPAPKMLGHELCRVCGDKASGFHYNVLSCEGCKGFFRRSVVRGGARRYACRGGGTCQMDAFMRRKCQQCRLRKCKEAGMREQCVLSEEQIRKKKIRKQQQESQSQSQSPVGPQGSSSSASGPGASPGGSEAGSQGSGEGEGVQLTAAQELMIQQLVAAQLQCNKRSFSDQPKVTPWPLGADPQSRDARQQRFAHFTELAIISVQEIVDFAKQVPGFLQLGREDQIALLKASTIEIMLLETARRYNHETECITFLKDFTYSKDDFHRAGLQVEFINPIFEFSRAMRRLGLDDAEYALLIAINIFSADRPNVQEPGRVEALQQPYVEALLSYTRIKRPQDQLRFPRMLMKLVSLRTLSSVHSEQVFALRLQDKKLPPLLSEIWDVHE
Photoreceptor-specific nuclear receptor (Homo sapiens), sequence (Q9Y5X4 whole entry, looked up): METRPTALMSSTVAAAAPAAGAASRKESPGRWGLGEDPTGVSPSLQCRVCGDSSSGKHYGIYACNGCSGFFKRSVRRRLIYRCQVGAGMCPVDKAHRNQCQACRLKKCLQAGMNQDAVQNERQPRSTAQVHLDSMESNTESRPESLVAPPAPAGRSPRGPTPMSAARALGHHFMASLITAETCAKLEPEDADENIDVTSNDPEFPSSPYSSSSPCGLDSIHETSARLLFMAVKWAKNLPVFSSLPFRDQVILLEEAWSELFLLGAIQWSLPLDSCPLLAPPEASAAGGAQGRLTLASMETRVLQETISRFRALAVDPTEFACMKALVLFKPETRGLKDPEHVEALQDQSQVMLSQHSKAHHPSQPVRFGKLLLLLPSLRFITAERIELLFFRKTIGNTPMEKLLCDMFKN
Peroxisome proliferator-activated receptor gamma (Homo sapiens), sequence (P37231 whole entry, looked up): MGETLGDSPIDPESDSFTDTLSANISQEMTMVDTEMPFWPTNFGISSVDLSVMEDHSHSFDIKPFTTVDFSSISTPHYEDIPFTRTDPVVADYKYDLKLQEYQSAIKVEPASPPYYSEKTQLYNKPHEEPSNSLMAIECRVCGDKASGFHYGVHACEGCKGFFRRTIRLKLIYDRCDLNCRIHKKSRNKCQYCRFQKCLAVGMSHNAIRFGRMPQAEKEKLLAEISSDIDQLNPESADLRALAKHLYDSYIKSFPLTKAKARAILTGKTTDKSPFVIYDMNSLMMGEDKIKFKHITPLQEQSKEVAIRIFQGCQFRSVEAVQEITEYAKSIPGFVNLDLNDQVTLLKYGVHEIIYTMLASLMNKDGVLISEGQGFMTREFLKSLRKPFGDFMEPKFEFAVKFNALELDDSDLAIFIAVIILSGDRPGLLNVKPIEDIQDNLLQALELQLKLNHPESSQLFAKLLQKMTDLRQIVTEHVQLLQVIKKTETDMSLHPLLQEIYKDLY
Peroxisome proliferator-activated receptor gamma (Homo sapiens) + Nuclear receptor coactivator 3 (Homo sapiens), sequence (P37231 whole entry, looked up, the tested form may be a part): as the sequence (P37231 whole entry, looked up) above
Peroxisome proliferator-activated receptor gamma (Homo sapiens) + Nuclear receptor coactivator 3 (Homo sapiens), sequence (Q9Y6Q9 whole entry, looked up, the tested form may be a part): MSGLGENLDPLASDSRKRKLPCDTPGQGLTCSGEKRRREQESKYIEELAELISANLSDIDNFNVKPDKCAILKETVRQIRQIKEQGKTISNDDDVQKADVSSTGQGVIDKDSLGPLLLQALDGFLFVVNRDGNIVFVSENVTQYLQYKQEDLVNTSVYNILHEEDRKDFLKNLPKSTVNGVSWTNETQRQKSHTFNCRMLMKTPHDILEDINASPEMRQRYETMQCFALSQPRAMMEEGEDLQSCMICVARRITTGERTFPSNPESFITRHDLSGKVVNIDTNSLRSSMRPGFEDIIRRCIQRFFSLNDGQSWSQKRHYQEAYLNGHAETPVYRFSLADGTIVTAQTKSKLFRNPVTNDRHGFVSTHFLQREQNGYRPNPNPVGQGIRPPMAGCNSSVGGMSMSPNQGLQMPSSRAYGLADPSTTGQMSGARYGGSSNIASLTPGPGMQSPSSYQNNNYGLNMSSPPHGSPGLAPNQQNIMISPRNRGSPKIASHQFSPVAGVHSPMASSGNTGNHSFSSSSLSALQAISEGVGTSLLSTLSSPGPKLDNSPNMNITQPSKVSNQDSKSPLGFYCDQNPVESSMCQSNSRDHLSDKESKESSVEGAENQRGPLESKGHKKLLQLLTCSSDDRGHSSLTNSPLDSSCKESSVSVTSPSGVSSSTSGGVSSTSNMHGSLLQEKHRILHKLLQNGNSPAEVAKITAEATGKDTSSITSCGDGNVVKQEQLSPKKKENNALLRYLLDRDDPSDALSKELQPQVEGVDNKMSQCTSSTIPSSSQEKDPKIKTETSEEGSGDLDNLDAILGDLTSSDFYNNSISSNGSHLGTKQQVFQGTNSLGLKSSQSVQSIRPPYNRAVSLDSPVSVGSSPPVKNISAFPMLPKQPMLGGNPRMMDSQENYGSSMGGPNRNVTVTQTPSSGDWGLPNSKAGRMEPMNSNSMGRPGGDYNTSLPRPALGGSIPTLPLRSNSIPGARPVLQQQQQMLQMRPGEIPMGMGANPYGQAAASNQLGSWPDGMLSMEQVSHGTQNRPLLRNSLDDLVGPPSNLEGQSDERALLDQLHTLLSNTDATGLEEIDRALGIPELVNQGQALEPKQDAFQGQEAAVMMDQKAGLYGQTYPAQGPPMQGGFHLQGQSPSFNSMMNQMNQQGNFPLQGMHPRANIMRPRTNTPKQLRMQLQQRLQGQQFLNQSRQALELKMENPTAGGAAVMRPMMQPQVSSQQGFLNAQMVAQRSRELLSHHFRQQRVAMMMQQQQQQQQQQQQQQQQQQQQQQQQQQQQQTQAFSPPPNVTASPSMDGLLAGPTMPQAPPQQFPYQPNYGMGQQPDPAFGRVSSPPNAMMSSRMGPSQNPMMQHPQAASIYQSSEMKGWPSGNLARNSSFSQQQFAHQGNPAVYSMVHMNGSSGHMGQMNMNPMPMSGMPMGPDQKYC
Nuclear receptor subfamily 5 group A member 2 (Homo sapiens), sequence (O00482 whole entry, looked up): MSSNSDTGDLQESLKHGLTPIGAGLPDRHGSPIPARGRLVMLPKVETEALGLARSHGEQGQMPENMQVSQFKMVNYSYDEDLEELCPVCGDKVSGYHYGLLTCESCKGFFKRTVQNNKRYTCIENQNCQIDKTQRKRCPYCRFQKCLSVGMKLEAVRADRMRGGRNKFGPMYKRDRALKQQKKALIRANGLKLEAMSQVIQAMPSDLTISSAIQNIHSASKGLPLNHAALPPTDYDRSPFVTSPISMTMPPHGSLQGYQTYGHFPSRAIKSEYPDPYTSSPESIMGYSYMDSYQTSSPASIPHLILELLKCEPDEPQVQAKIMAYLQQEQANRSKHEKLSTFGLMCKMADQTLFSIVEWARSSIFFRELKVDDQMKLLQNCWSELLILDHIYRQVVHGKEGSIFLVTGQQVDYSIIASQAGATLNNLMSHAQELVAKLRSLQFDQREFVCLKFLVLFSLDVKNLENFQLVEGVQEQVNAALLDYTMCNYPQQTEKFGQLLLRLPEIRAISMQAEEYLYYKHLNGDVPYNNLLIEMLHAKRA
Steroidogenic factor 1 (Homo sapiens), sequence (Q13285 whole entry, looked up, the tested form may be a part): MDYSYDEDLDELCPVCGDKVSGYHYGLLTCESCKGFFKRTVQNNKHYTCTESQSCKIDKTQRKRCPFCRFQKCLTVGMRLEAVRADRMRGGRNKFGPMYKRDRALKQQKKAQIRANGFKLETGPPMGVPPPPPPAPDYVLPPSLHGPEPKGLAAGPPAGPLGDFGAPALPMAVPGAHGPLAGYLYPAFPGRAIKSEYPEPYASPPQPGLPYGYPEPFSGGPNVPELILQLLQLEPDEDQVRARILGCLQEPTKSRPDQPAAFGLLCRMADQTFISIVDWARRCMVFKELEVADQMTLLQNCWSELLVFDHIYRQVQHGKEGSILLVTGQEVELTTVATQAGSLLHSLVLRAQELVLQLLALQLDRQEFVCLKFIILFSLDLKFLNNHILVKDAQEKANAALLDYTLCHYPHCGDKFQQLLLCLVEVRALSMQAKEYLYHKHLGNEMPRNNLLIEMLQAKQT

O=C(Nc1ccc(Cl)cn1)c1ccc2c(c1)OCCO2
active: activation [4] 13.4%
inactive: inhibition [1] 26.7% | inhibition [2] -3.07% | inhibition [3] -103% | activation [5] 0.89%

CCOc1ccc(-c2nnc(-c3ccco3)o2)cc1
active: inhibition [1] 43.7% | inhibition [2] 13.6% | activation [4] 15.5%
inactive: inhibition [3] -56.6% | activation [5] 0.7%

Cc1nc(CNS(=O)(=O)c2ccc(Oc3ccccc3)cc2)cs1
inactive: inhibition [2] 6.1% | inhibition [3] 12.1% | inhibition [8] 11% | inhibition [12] 1.48% | inhibition [13] 27%
active: inhibition [1] 43.6% | inhibition [6] 87.9% | inhibition [7] 82.8% | inhibition [9] 44.6% | inhibition [10] 43.7% | inhibition [11] 37%

CC(C(=O)N1CCOCC1)N1c2cccc3cccc(c23)S1(=O)=O (centres undefined)
inactive: activation [14] -0.94% | activation [15] 1.12% | activation [16] 1.88%

Cc1ccc(S(=O)(=O)Nc2ccc3ncccc3c2)cc1
inactive: inhibition [1] 42.9% | inhibition [2] 3.83% | inhibition [17] -9.28% | inhibition [18] 5.01% | inhibition [8] 14.9% | inhibition [10] 36.3% | inhibition [11] 18.1%
active: inhibition [3] 18% | inhibition [6] 89.4% | inhibition [7] 74.4% | inhibition [9] 47.2%

O=c1oc(/C=C/c2ccccc2)nc2ccccc12
active: activation [4] 14.4%
inactive: inhibition [1] 10.7% | inhibition [2] -7.17% | inhibition [3] -42.9% | activation [5] 0.58%

CC(C)CC(=O)N/C(N)=N/c1nc2ccccc2s1
inactive: inhibition [1] 6.93% | inhibition [2] -39.6% | inhibition [3] -138% | activation [19] 1.25%
active: activation [20] 5.93%

O=C(Nc1nc(-c2ccc3c(c2)OCO3)cs1)c1ccncc1
active: inhibition [1] 49.5% | inhibition [13] 50.7%
inactive: inhibition [2] 11.5% | inhibition [3] 6.97% | inhibition [12] -26.7%

COc1cc(SC)ccc1C(=O)Nc1cc(C)ccn1
inactive: inhibition [1] 8.73% | inhibition [2] -35.4% | inhibition [3] -139% | activation [19] 1.02% | activation [20] 4.37% | activation [5] 1.05%
active: activation [4] 17.2%

CCc1ccc(-n2c(SCc3cc(=O)n4cc(Br)ccc4n3)nc3[nH]ncc3c2=O)cc1
active: activation [14] 40.9% | activation [15] 26.6% | activation [16] 28.8%

COc1ccccc1Oc1ccc(S(=O)(=O)Nc2cccnc2)cc1
inactive: inhibition [1] 33% | inhibition [2] 5.8% | inhibition [3] 8.77%
active: inhibition [6] 95.5% | inhibition [7] 75.8%

CCCc1ccc(-c2csc(NC(=O)Cc3cccs3)n2)cc1
active: inhibition [21] 32.7% | inhibition [22] 31.1%
inactive: inhibition [1] 34.2% | inhibition [2] 4.13% | inhibition [3] 4.43% | inhibition [12] -25% | inhibition [13] 15.2%

COc1ccc(Nc2ncc(F)c(N3CCOCC3)n2)cc1
inactive: inhibition [1] 3.37% | inhibition [2] -21.5% | inhibition [3] -107% | activation [5] 1%
active: activation [4] 16.1%

Cc1nc2ccccc2cc1OCc1ccc(F)cc1
active: inhibition [1] 61.5% | inhibition [6] 82.5% | inhibition [13] 38%
inactive: inhibition [2] 6.3% | inhibition [3] 5.63% | inhibition [7] 70.5% | inhibition [12] -26.8%

N=C(N)SCc1cccc2ccccc12
inactive: inhibition [1] 31.7% | inhibition [2] 4.87% | inhibition [12] 6.09% | inhibition [13] 20.6%
active: inhibition [3] 19.2%

CN(Cc1cccnc1)C(=O)c1cc(COc2ccc3ncccc3c2)on1
active: inhibition [1] 75.9% | inhibition [2] 25.1% | inhibition [3] 27.1% | inhibition [18] 26.4% | inhibition [6] 89.1% | inhibition [7] 78.8% | inhibition [13] 59%
inactive: inhibition [17] -14.7% | inhibition [12] 0.64%

CCCOc1ccc(C(=O)NCCc2ccccc2)cc1
active: activation [20] 7.43% | activation [4] 14.1%
inactive: inhibition [1] 11.6% | inhibition [2] -7.27% | inhibition [3] -61.1% | activation [19] 1.59% | activation [5] 0.6%

CCN(CCCNC(=O)CSc1cc(=O)n(C)c2cc(Cl)ccc12)Cc1ccccc1
active: activation [14] 29.4%
inactive: activation [15] 19.2% | activation [16] 20.4%

Cc1ccc(F)cc1NC(=O)Cc1nn(C)c(=O)c2ccccc12
inactive: inhibition [24] 12.4% | inhibition [6] 65.1% | inhibition [7] 61.5% | inhibition [12] 9%
active: inhibition [23] 33.5% | inhibition [1] 51.9% | inhibition [2] 16.1% | inhibition [3] 21.2% | inhibition [13] 48.1%

O=c1c2c(nc3cc(-c4cccc(Cl)c4)[nH]n13)CCCC2
inactive: inhibition [1] 21.9% | inhibition [2] -3.1% | inhibition [3] -108% | activation [19] 1.76% | activation [5] 1.15%
active: activation [20] 9.19% | activation [4] 13.8%
